An excerpt weighted towards active compounds, which were near 19% of everything screened.
DT40 TDP1 no CPT – qHTS for Inhibitors of human tyrosyl-DNA phosphodiesterase 1 (TDP1): qHTS in cells in absence of CPT; DT40 Tdp1-/- hTDP1 cells, no CPT, ATP luminescence, 48 h; Potency, µM (series often up to 46.2 µM), for the others: at the top dose activity change, negative = growth inhibition, usual class: inhibitors; hit rate 15% among 420,000; AID 686978, 2013; also: nearly all actives have a fitted effect of over 55% in size
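No-CPT arm: Tdp1-/-;hTDP1 DT40 cells (400/well) plus compounds, incubated ≥48 hr at 37 °C. Readout CellTiter-Glo luminescence.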
KB-V1 cytotox – kills drug-selected multidrug resistant KB-V1 cells; hit rate 3.4% among 400,000; AID 1347076; KB-V1 MDR cells viability, CellTiter-Glo, 72 h; Potency, µM (highest dose often 46.1 µM), usual class: cytotoxic; also: nearly all actives have a fitted effect of over 60% in size
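qHTS viability screen in drug-selected KB-V1 MDR cells: 72 h compound treatment at 37 degrees C, ATP luminescence end point.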
HT1080-NT tox – kills 2HG-producing HT-1080-NT fibrosarcoma cells; HT-1080-NT fibrosarcoma viability, CellTiter-Glo ATP luminescence, 48 h; Potency, µM (series often up to 46.1 µM), for the others: at the top dose activity, negative = less viability, usual class: cytotoxic; hit rate 1.6% among 360,000; AID 686970;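 also: NT is the 2HG producing partner of a matched IDH1 knockdown line; 0% = DMSO-treated cells and -100% = media-only wells without cells; nearly all actives have a fitted effect of over 55% in size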
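Compounds were tested in concentration-response format on HT-1080-NT cells for 48 hours at 37 degrees C. Cell viability came from CellTiter-Glo luminescence; curves were classified by r2, response magnitude and activity.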
HT1080 IDH1KD tx – toxicity to HT-1080 IDH1 knockdown cells (counter line); HT-1080 IDH1 knockdown viability, ATP luminescence, 48 h; Potency, µM (titrated, usually from 46.1 µM), without a hit: at the top dose activity, negative = toxicity, hits mostly cytotoxic; hit rate 2% among 360,000; AID 686971;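 also: 0% = DMSO wells and -100% = cell-free medium wells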
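IDH1KD HT-1080 cells, 750/well, RPMI + 5% FBS; compound pinned after 2 h settling; 48 h, 37 °C; CellTiter-Glo luminescence; % activity normalised to DMSO and no-cell wells; curves fitted, classed by r2 and efficacy.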
KB-3-1 cytotox – kills parental KB-3-1 adenocarcinoma cells | KB-3-1 viability, CellTiter-Glo ATP luminescence, 72 h | Potency, µM (top dose mostly 46.1 µM), most hits filed as cytotoxic | hit rate 1.4% among 400,000 | AID 1347075; also: nearly all actives have a fitted effect of over 60% in size
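KB-3-1 parental drug-naive adenocarcinoma cells in DMEM/10% FBS, incubated 72 h at 37 C with pin-transferred compounds across a concentration series. Viability by CellTiter-Glo luminescence; concentration-response curves fitted after normalization.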
DT40 TDP1 CPT – DT40-hTDP1 cell growth loss with CPT | chicken DT40 Tdp1-/-;hTDP1 cells + 20 nM CPT, ATP luminescence, 48 h | Potency, µM (series often up to 46.2 µM), for inactives: top-dose activity change, negative = growth inhibition, hits mostly inhibitors | hit rate 12% among 420,000 | AID 686979; also: nearly all actives have a fitted effect of over 55% in size
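Chicken DT40 Tdp1-/- cells complemented with human TDP1, 400 cells/well, exposed to compounds plus 20 nM camptothecin for at least 48 h at 37 C; viability read as ATP content by CellTiter-Glo luminescence.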
An asterisk follows results filed as active; i = inactive; ? = inconclusive; / = no result shown; ! = a repeat was not active; [ ] = remark or other dose. Calls follow the shape of the dose curve; as a rule, active = well fitted curve in the direction sought with a large enough effect; inconclusive = small, poorly fitted or top-dose-only effect, or another doubt; inactive = no such curve, though single readings can be large; an effect the other way counts as inactive or inconclusive. Unless noted, % is scaled to controls: 0 for no effect and ±100 for the full control effect; potency is read from the fitted curve at half-maximal effect.

SMILES	DT40 TDP1 no CPT	KB-V1 cytotox	HT1080-NT tox	HT1080 IDH1KD tx	KB-3-1 cytotox	DT40 TDP1 CPT
O=C(c1ccco1)N1CCCN(Cc2nc(Cc3ccccc3)no2)CC1	-25%	i	-3%	15%	i	8%
COc1ccc(CCNc2nc(C)cc(=O)[nH]2)cc1OC	8%	i	10%	5%	i	-1%
CCc1ccc(-c2[nH]nc3nc(-c4ccc(OC)cc4)cc(C(=O)NCCCOC)c23)cc1	-6%	?	/	/	i	0%
O=S(=O)(N/N=C/c1ccccc1OCc1ccc(Cl)cc1)c1ccccc1	?	16µM*	?	-12%	?	?
CCC(C)(C)C1CCC2(CC1)NC(=O)N(CC(=O)N(C)CC(=O)Nc1ccccc1C(F)(F)F)C2=O (configuration not stated)	?	?	-14%	?	?	23µM*
COCCn1c(SCC(=O)NCC(c2ccccc2)N(C)C)nc2sc3c(c2c1=O)CCC3 (configuration not stated)	-18%	i	-8%	-11%	i	-6%
COc1ccc(-c2ccc(=O)n(CC(=O)NCCc3ccccc3)n2)cc1	-2%	i	/	/	i	8%
COc1cc(OC)c(NC(=O)COCc2cc(-c3cccs3)on2)cc1Cl	?	i	/	/	i	-15%
C/C(=N\NC(=O)CCc1ccccc1)C1C(=O)c2ccccc2C1=O	2.6µM*	9.2µM*	?	?	?	1.6µM*
CCOC(=O)c1c(NC(=O)c2ccoc2C)sc(C)c1C	21µM*	?	21%	12%	?	-9%
Cc1ncsc1CCOC(=O)C12CC3CC(CC(C3)C1)C2	-27%	i	-7%	-6%	i	-24%
CC(=O)NC1C(=O)N(CCN2CCOCC2)c2ccc(C)cc21 (configuration not stated)	9%	?	13%	12%	i	0%
CCCCCCCCCCCCCCCC(=O)C1=C(O)C(CO)OC1=O (configuration not stated)	6%	/	/	/	/	-4%
CC(C)Cc1ccc(S(=O)(=O)Nc2ccc3[nH]c(=O)[nH]c3c2)cc1	26µM*	?	-3%	0%	i	16µM*!
CCN1CCN(C(=O)c2cnn(-c3cccc(Cl)c3)c2C2CCN(C(=O)OC(C)(C)C)CC2)CC1	?	i	/	/	i	-23%
NC(=O)Cn1cc(/C=N\NS(=O)(=O)c2ccc(F)cc2)c2ccccc21	23µM*	i	-19%	-29%	i	-3%
C=C(C)CSc1cc(C)nc2c(-c3ccccc3)c(C)nn12	?	6.5µM*	?	-26%	?	?
O=[N+]([O-])c1ccc(C=NNC(=S)NN=Cc2ccc([N+](=O)[O-])cc2)cc1	-14%	i	0%	0%	i	?
COc1ccc(S(=O)(=O)N(C)C)cc1NCC(=O)Nc1ccc(Br)c(C)c1	18µM*	7.3µM*	-29%	-29%	i	?
O=C(CSCC(=O)Nc1ccccc1)N/N=C/c1c(O)ccc2ccccc12	4.5µM*	?	3.2µM*	1.6µM*	?	4.5µM*
CC(OC(=O)c1ccncc1)C(=O)NC1CCCC1 (configuration not stated)	18%	i	-3%	9%	i	11%
O=C(Nc1ccnn1C1CCN(C(=O)c2cccnc2)CC1)c1cccc(F)c1	-2%	i	7%	2%	i	12%
Cc1cccc(-c2noc(CN(C(=O)C(c3ccccc3)c3ccccc3)C(C)C)n2)c1	16µM*	?	-3%	-9%	i	?

Source: PubChem BioAssay (National Center for Advancing Translational Sciences (NCATS))
